hgDAF-12 ag: agonists of H. glycines DAF-12 nuclear receptor; HEK293 GAL4-hgDAF12 UAS-luciferase reporter, agonist luminescence; normalized to butyrate control; 370,000 tested, 1.8% active; AID 687014; activation, % at 6.8 µM;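 active = activation above a cutoff set at the mean of all screened compounds plus 3 SD, cut at about 10% in these data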;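 also: 0% = DMSO wells and 100% = sodium butyrate wells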
DAX1 inh-1: blocks DAX1 repression of SF-1 activated StAR promoter; inhibition, % at 6.8 µM; HEK293T StAR-luciferase reporter, SF-1/DAX-1 repression relief; 370,000 tested, 1.1% active; AID 652010;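 active = inhibition above the mean over all tested compounds plus 3 SD, cut at about 3.6% in these data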;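 also: 0% = DAX-1 cells with DMSO and 100% = cells lacking DAX-1 with DMSO; higher inhibition means more luminescence from relief of DAX-1 repression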
GAA850 FXN act: frataxin GAA850 promoter activation; HEK293 lucGAA850 FXN promoter luciferase reporter, 24 h; percent of 10 µM SAHA response; activation, % at 6 µM; 360,000 tested, 0.56% active; AID 540364;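 active = activation above the average of all compounds screened plus 3 SD, cutoff fixed separately per campaign, cut at about 7.5% in these data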;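 also: 0% = DMSO wells and 100% = 10 µM SAHA wells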
DAX1 inh-2: inhibits human nuclear receptor DAX1 | P51843 | HEK293 Gal4-DAX1 luciferase reporter, luminescence | inhibition, % at 6.75 µM | 340,000 tested, 0.99% active | AID 504766;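 active = inhibition above the mean over all tested compounds plus 3 SD, cut at about 4.2% in these data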;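 also: 0% = DAX1-transfected cells with DMSO and 100% = empty-vector control cells with DMSO; inhibition shows as a rise in luminescence from relieved DAX1 repression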
Target sequence (P51843 207-470 limits assumed): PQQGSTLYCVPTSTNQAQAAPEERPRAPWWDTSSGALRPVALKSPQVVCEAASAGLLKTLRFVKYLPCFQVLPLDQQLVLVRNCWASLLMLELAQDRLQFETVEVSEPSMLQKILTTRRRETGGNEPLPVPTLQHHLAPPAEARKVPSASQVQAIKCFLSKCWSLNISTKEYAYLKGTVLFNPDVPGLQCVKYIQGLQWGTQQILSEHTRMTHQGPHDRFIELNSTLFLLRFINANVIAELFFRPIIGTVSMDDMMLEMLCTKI
ssDAF-12 act: activators of S. stercoralis DAF-12 nuclear receptor | activation, % at 6.8 µM | HEK293 ssDAF-12/GRIP1 lit1-tk-luc reporter, luminescence; % of 3 µM dafachronic acid response | 370,000 tested, 1% active;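 active = activation above the mean over all tested compounds plus 3 SD, cut at about 0.9% in these data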;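 also: 0% = DMSO-only wells and 100% = 3 µM delta7-dafachronic acid wells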
hcDAF12 agonist: H. contortus DAF-12 activation, primary screen. HEK293 hcDAF-12 lit1-tk-luc reporter, luminescence; 0% DMSO, 100% Δ7-dafachronic acid. activation, % at 6.8 µM. 370,000 tested, 1.4% active. AID 652067;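 active = activation above the mean of all tested compounds plus 3 SD, cut at about 5.5% in these data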;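 also: 100% = response to 3 µM Δ7-dafachronic acid high control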
DAX1 inh confirm: NR0B1 (human) inhibition, confirmation; HEK293T StAR-promoter luciferase reporter, SF-1/DAX-1 repression; inhibition, % at 6.8 µM; shares compounds with DAX1 inh-1; 2,400 tested, 87% active;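 active = inhibition above the average of every tested compound plus 3 SD, cut at about 3.8% in these data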;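 also: 0% = DAX-1 cells with DMSO and 100% = no DAX-1 control cells with DMSO; active compounds raise luminescence by relieving repression of the StAR reporter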
Target sequence (P51843 whole entry, looked up): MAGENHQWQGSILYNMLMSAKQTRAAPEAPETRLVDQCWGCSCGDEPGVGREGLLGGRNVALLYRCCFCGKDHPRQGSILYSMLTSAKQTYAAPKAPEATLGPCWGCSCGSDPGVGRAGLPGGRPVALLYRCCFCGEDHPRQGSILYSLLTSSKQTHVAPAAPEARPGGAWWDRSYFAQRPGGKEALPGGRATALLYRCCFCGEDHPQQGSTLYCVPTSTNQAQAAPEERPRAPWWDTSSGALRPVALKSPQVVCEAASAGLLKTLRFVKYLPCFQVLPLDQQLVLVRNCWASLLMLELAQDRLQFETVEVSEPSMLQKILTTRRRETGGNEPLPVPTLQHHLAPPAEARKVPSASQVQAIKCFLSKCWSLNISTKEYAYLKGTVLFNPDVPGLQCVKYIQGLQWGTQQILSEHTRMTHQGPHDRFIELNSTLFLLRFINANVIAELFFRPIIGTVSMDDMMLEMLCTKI
SF1 mutant ctr: counter-screen for DAX1 inhibitors: nonselective inhibitors with SF-1 AF2 mutant | AID 652136 | 2,400 tested, 78% active | HEK293 StAR-luciferase, luminescence | shares compounds with DAX1 inh-1 | inhibition, % at 6.8 µM;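 active = inhibition above the mean of all tested compounds plus 3 SD, cut at about 3% in these data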;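 also: 0% = DAX-1 transfected cells with DMSO and 100% = cells without DAX-1 with DMSO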
An asterisk follows results filed as active; . = not tested or not shown. A selection: hits, their analogues and other compounds. The true share with any hit is near 4.5%.

SMILES | hgDAF-12 ag | DAX1 inh-1 | GAA850 FXN act | DAX1 inh-2 | ssDAF-12 act | hcDAF12 agonist | DAX1 inh confirm | SF1 mutant ctr
CC(=O)O/C(=C\c1cn(C(C)=O)c2ccccc12)C(=O)O | -2 | 1 | -1 | 1 | 0 | 4 | . | .
N/C(=N\OC(=O)COc1cc(Cl)c(Cl)cc1Cl)c1ccncc1 | 2 | 0 | . | . | -1 | 1 | . | .
O=C(CNC(=O)c1ccc2c(c1)OCO2)NCCOc1ccc(Cl)cc1 | 6 | -2 | 0 | 0 | -1 | -1 | . | .
COC(=O)C1=C(C)N(Cc2cccc(C(F)(F)F)c2)C(=NCc2ccc(OC)cc2)NC1c1cccc(F)c1 (stereo unspecified) | -1 | 0 | . | . | -1 | 3 | . | .
O=C(NCC1(N2CCCCC2)CCCCC1)c1cccc(S(=O)(=O)Nc2ccc(F)cc2)c1 | -1 | 5.0* | -3 | 0 | -1 | -2 | 5.2* | 1
COC(=O)[C@]12C[C@H](CC(=O)N3CCCCC3)C(=O)N(Cc3ccccc3)C1=C[C@H](C(C)(C)C)O[C@@H]2C | -1 | 0 | . | . | 0 | -1 | . | .
CCOc1ccc(-n2c(SCC(=O)Nc3ccc(OCc4ccccc4)cc3)nnc2-c2ccc(Cl)cc2)cc1 | 0 | 0 | . | . | -1 | 1 | . | .
Cc1ccc(NC(=S)NNC(=O)Nc2ccccc2)cc1 | 12* | 5.7* | 7 | 2 | 1.4* | 3 | 5.6* | 3
COc1ccc(S[C@]2(C(=O)N3CCN(C(C)=O)CC3)CC(=O)N[C@@H]2c2ccc(OC)cc2)cc1 | -1 | 0 | . | . | -1 | 0 | . | .
NC(=O)N1CCN(C(=O)c2ccco2)CC1 | -2 | 0 | 2 | 1 | -1 | 1 | . | .
CCn1c2ccccc2c2cc(NC(=O)N3CCCCC3)ccc21 | 9 | 4.7* | 3 | 3 | 0 | 3 | 10* | 5.4*
COc1ccc(/C=N/Nc2nccnc2Cl)cc1 | 12* | 5.9* | 0 | -1 | 0 | 5 | 14* | 8.7*
Cc1cnc(C(=O)N(c2ccccc2)C(c2ccccc2)c2nc3ccccc3[nH]2)cn1 (stereo unspecified) | 9 | 6.0* | . | . | 0 | 3 | 5.0* | 3.7*
CN1CCN(c2ccc(NC(=O)c3ccco3)cc2Cl)CC1 | 10 | 15* | 7 | 0 | 0 | 5.9* | 12* | 5.2*
CCOc1ccc(N(CC(=O)Nc2c(C)n(C)n(-c3ccccc3)c2=O)S(=O)(=O)c2cccc3cccnc23)cc1 | 0 | 0 | . | . | -1 | 1 | . | .
O=C(Nc1ncc(Cc2ccccc2)s1)C1CCCO1 (stereo unspecified) | 13* | 8.3* | 2 | 0 | 1 | 4 | 11* | 4.8*
Cc1cc(NC(=O)Nc2ccc(F)c(Cl)c2)no1 | 2 | -1 | 1 | 1 | -2 | -2 | . | .
CC(OC(=O)CC1CCCC1)C(=O)Nc1ccc(S(N)(=O)=O)cc1 (stereo unspecified) | 1 | 4.9* | 0 | -1 | -1 | 0 | 2 | 1
CCC(C)N(C(=O)CNc1nnnn1-c1ccccc1)C(C)CC (stereo unspecified) | -2 | 0 | . | . | -1 | -1 | . | .
O=C(CSc1nnc(-c2ccc(F)cc2)o1)NC1CCCCC1 | -1 | 1 | -1 | 1 | -2 | -2 | . | .
CN1CCN(C(=O)c2cc(COc3ccccc3)on2)[C@@H](c2ccccc2)C1 | 11* | 5.8* | 3 | 1 | 1.1* | 4 | 6.0* | 2
Cc1cccc(N2CCN(C(=O)c3[nH]c(C(F)(F)F)nc3-c3ccccc3)CC2)c1C | -4 | 10* | . | . | 0 | -1 | 9.8* | -6
N#Cc1ccc(Cn2nnc(-c3ccc(N4CCOCC4)cc3)n2)cc1 | 0 | 0 | . | . | -2 | 2 | . | .
Fc1cccc(Cc2c(-c3ccccc3)nc3ccc(Cl)cn23)c1 | 3 | 4.6* | . | . | -1 | 1 | 0 | 0
N#CCC(=O)N/N=C\c1cccc(OC/C=C/c2ccccc2)c1 | 11* | 13* | 2 | -2 | 0 | 2 | 14* | 6.9*
SMILES | hgDAF-12 ag | DAX1 inh-1 | GAA850 FXN act | DAX1 inh-2 | ssDAF-12 act | hcDAF12 agonist | DAX1 inh confirm | SF1 mutant ctr
CCOc1ccc(-n2c(SCC(=O)Nc3ccc(S(=O)(=O)Nc4nccs4)cc3)nnc2-c2ccc(C(C)(C)C)cc2)cc1 | 3 | 0 | . | . | -1 | 1 | . | .
COc1ccccc1NC(=O)Nc1cccc(C)n1 | 0 | -1 | 1 | 1 | -1 | -2 | . | .
O=C(Nc1nnc([C@@H]2C[C@H](O)[C@@H](CO)O2)s1)c1ccccc1Cl | 1 | 1 | -1 | . | -1 | 1 | . | .
CC(=O)c1cc2c(=O)c3ccccc3oc2nc1C | 0 | 0 | 3 | 0 | -1 | -1 | . | .
COc1cccc(/C=C2/Sc3ccc(C(=O)NCCN4CCCC4)cc3NC2=O)c1 | 3 | 10* | 4 | 0 | -1 | 0 | 4.6* | 3.2*
C/C(=N\NC(=O)c1cccc(C)c1O)c1ccc(NC(=O)Cc2ccccc2)cc1 | 10 | 6.0* | 1 | 2 | 0 | 6.5* | 4.8* | 3.8*
Nc1ccc(S(=O)(=O)Nc2cnc3c(Cl)cccc3n2)cc1 | -3 | 5.7* | 5 | 2 | -1 | -1 | 5.2* | -1
CCCCN1CCN(C(=O)c2cn(C(C)c3ccccc3)nn2)CC1 (stereo unspecified) | 1 | 0 | . | . | -1 | 0 | . | .
COc1ccc(C2N(c3cc(Cl)ccc3OC)C(=O)C3CCCN32)cc1 (stereo unspecified) | 1 | 1 | -1 | 1 | -1 | 0 | . | .
CCCCCCC[C@@H](C/C=C/CCC(=O)N(C)C/C(=C/Cl)C/C(=C\C(=O)N1CC(OC)=CC1=O)OC)OC | -12 | 19* | 6 | 3 | 0 | 0 | 6.2* | -5
C/C(Cc1ccccc1)=N\NC(=O)c1cccnc1 | -1 | 0 | 2 | 0 | 0 | -3 | . | .
CC(C)C[C@@H]1COc2cc(Br)ccc2S(=O)(=O)N1Cc1cn(Cc2ccccc2)nn1 | 1 | 0 | . | . | -1 | -1 | . | .
Cc1cc(N)n2ncc(-c3cccc(Br)c3)c2n1 | 10 | 4.9* | 5 | 0 | 0 | 4 | 7.0* | 3.7*
COc1ccc(CC(=O)Nc2ccc(C)cc2S(=O)(=O)N2CCOCC2)cc1OC | 0 | -1 | . | . | -2 | 0 | . | .
C[C@@H]1CN([C@H](C)CO)C(=O)CCCn2nncc2CO[C@@H]1CN(C)S(=O)(=O)c1ccc2c(c1)OCCCO2 | 3 | 4.8* | 0 | 1 | -1 | 2 | 2 | 2
